# Reference: PubChem BioAssay (NCATS)
# Values without a mark were called inactive. Records with an inconclusive call do not appear. Where a call stands in place of a potency, no number is given. Active and inactive are the calls of the source. Unless noted, the call rests on the fitted dose curve; in most records, active means well fitted curve in the direction sought with a large enough effect; inconclusive means small, poorly fitted or top-dose-only effect, or another doubt; inactive means no such curve, though single readings can be large; an effect the other way counts as inactive or inconclusive.
# What was measured:
# [1] = target: Rap guanine nucleotide exchange factor 3 (Homo sapiens) (UniProt O95398); test: Confirmatory qHTS for antagonist of cAMP-regulated guanine nucleotide exchange factor 3 (EPAC1) (AID 1645880); settings: EPAC1 Rap1B-BODIPY-GDP exchange, fluorescence; activity, negative = inhibition: at 115 µM (top of the series); further: nearly all actives have a fitted effect of over 55% in size
# How it was run: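 Released BODIPY-GDP fluoresces less than Rap1-bound BODIPY-GDP; the signal is followed at 480/540 nm at 5-min intervals over 30 min, after 5 min at room temperature. Reactions contain 100 nM EPAC1, 250 nM RAP1B-BODIPY-GDP and 50 uM GDP; results are normalized to ATA and DMSO.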
# [2] = target: Rap guanine nucleotide exchange factor 3 (Homo sapiens) (UniProt O95398); test: Confirmatory qHTS for agonist of cAMP-regulated guanine nucleotide exchange factor 3 (EPAC1) (AID 1645881);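 further: EPAC1 catalysed release of BODIPY-GDP from Rap1B seen as fluorescence loss; nearly all actives have a fitted effect of over 75% in size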
# [3] = target: Rap guanine nucleotide exchange factor 3 (Homo sapiens) (UniProt O95398); test: Counterscreen qHTS for antagonist of cAMP-regulated guanine nucleotide exchange factor 3 (EPAC1) (AID 1645888)
# How it was run: (§1)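 Measured: fluorescence of BODIPY-GDP bound to Rap1B, which falls as exchange proceeds. Conditions include 50 uM competing GDP, 5 and 30 min reads, and a later cAMP challenge for antagonist detection.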
# [4] = target: Tumor susceptibility gene 101 protein (Homo sapiens) (UniProt Q99816); test: qHTS Assay for Iinhibitors of HIV-1 Budding by Blocking the Interaction of PTAP/TSG101: Hit Validation (AID 651600); further: potency means the concentration at half of the fitted maximal effect; nearly all actives have a fitted effect of over 70% in size
# How it was run: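 Displacement of a FITC-labeled PTAP-motif peptide (50 nM) from the Tsg101 binding domain (10 uM) was monitored by fluorescence polarization after a 20 min room-temperature incubation.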
# [5] = target: Rap guanine nucleotide exchange factor 4 (Homo sapiens) (UniProt Q8WZA2); test: Confirmatory qHTS for antagonist of cAMP-regulated guanine nucleotide exchange factor 4 (EPAC2) (AID 1645885); further: nearly all actives have a fitted effect of over 25% in size; further: potency means the concentration at half of the fitted maximal effect
# [6] = target: Rap guanine nucleotide exchange factor 3 (Homo sapiens) (UniProt O95398); test: Counterscreen qHTS for agonist of cAMP-regulated guanine nucleotide exchange factor 3 (EPAC1) (AID 1645889); further: nearly all actives have a fitted effect of over 40% in size
# How it was run: as §1
# [7] = target: Tyrosyl-DNA phosphodiesterase 1 (Homo sapiens) (UniProt Q9NUW8); test: Confirmation Assay for Inhibitors of Tyrosyl-DNA Phosphodiesterase (TDP1) (AID 489007); settings: recombinant human TDP1 enzymatic activity, dose-response; further: potency means the concentration at half of the fitted maximal effect; nearly all actives have a fitted effect of over 40% in size
# How it was run: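 AlphaScreen assay of tyrosine-FITC cleavage from a biotinylated DNA substrate (15 nM) by E. coli-expressed human Tdp1 (1 nM). Sequence: compound preincubation 15 min, reaction 5 min, bead detection 10 min, all at room temperature. No-enzyme wells give maximum signal.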
# [8] = target: Lysosomal acid glucosylceramidase (Homo sapiens) (UniProt P04062); test: Glucocerebrosidase-p2 (AID 348; in the data active means potency below about 10 µM; further: potency means the concentration at half of the fitted maximal effect); settings: purified GBA, blue fluorogenic substrate, 40 min
# How it was run: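 Normal human glucocerebrosidase (0.2 nM) with blue fluorogenic substrate (80 uM final) in citrate/phosphate pH 5.9 with 10mM sodium taurocholate, 0.01% tween-20; 40 min RT, NaOH/glycine stop; fluorescence Ex 365/Em 440; AC50 from a titration from 0.6 nM upwards.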
# [9] = AP1 Signaling Pathway (AID 357; active means well fitted curve in either direction with a large enough effect, not every such curve was filed as active;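 further: ME-180 reporter cells stimulated with EGF at its EC50 level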); settings: ME-180 (cervical carcinoma) AP-1-bla reporter, EGF-induced, beta-lactamase ratio, 5 h; at 7.69 µM (top of the series) unless noted
# How it was run: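 Beta-lactamase reporter under AP-1 response element, ME-180 background. Stimulus: EC50 EGF. Compound exposure 5 h, 37 °C. Detection: CCF4, 2.5 h RT, 460/530 nm. Values: AC50 from titration.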
# [10] = NFAT Signaling Pathway (AID 444; active means well fitted curve in either direction with a large enough effect, not every such curve was filed as active;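 further: carbachol stimulus at about its EC50 of 1 µM final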); settings: Jurkat NFAT-bla M1, carbachol, beta-lactamase ratio, 5 h; at 7.69 µM (top of the series) unless noted
# How it was run: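 Jurkat cells carrying an NFAT-driven β-lactamase reporter and co-transfected muscarinic M1 receptor were treated with compound plus carbachol (1 uM final, an EC50 level) for 5 h at 37 °C. CCF4 loading followed for 1 h at RT; 460/530 nm ratio gave %activity.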
# [11] = Stat Signaling Pathway (AID 446; active means well fitted curve in either direction with a large enough effect, not every such curve was filed as active;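 further: ME-180 cervical cancer cells given 40 pM IL-6 alongside compound; SIE-controlled beta-lactamase reporter measured as 460/530 nm FRET emission ratio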)
# How it was run: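 Emission at 460 and 530 nm (excitation 405 nm) reports SIE-controlled beta-lactamase in ME-180 cells. Cells received compound with 40 pM IL-6 for 5 hrs at 37 C; data scaled between 300 pM IL-6 and 125 nM JAK-inhibitor controls.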
# [12] = target: Glucocorticoid receptor (Homo sapiens) (UniProt P04150); test: GR-GFP Redistribution (AID 450;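 active means compounds whose dose series gives a full or clear partial fitted curve of increased nuclear translocation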; further: potency means the concentration at half of the fitted maximal effect); settings: U2OS GR-GFP nuclear translocation, laser cytometry, 2 h
# [13] = target: Glucocorticoid receptor (Homo sapiens) (UniProt P04150); test: GR-EFC Redistribution (AID 451; calls by dose curve; further: potency means the concentration at half of the fitted maximal effect); settings: CHO-K1 GR-EFC translocation, beta-gal luminescence, 2 h
# How it was run: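 CHO-K1 cells stably expressing nuclear-localized β-gal enzyme acceptor and GR fused C-terminally to the enzyme donor fragment; ligand-driven nuclear translocation restores β-gal by complementation. Compounds titrated up to 46 uM final, 2 h at 37 °C; luminescence read.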
# [14] = target: Mitogen-activated protein kinase 10 (Mus musculus) (UniProt Q61831); test: JNK3 AlphaScreen Assay (AID 530; active means well fitted curve in either direction with a large enough effect, not every such curve was filed as active;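 further: kinase came from lysate of stimulated human HepG2 cells; signal reports phosphorylation of biotinylated GST-cJun 1-79 at Ser73 with 10 µM ATP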)
# How it was run: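 Phosphorylation of biotinylated GST-cJun(1-79) at Ser73 is measured by AlphaScreen proximity luminescence. Enzyme is JNK3 in HepG2 lysates activated with interleukin-1beta and tumor necrosis factor alpha; ATP is 10 uM final.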
# [15] = target: 3',5'-cyclic-AMP phosphodiesterase 4B (Homo sapiens) (UniProt Q07343); test: qHTS Assay for Inhibitors of PDE-IV (AID 607; active means well fitted activation curve with a large enough effect in the main read-out, with a control signal flat, not every such curve was filed as active)
# How it was run: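 The readout is membrane depolarisation from a cAMP-sensing CNG channel, detected with a potential dye at ex 535/em 590. Cells were HEK293-derived (endogenous PDE-IV) at 1000 cells/well, titrated up to 22.9 uM final.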
# [16] = target: Cytochrome P450 3A4 (Homo sapiens) (UniProt P08684); test: qHTS Assay for Inhibitors and Substrates of Cytochrome P450 3A4 (AID 884); further: potency means the concentration at half of the fitted maximal effect; nearly all actives have a fitted effect of over 50% in size
# How it was run: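 Luminescent readout of luciferin produced by CYP3A4 (20 nM) dealkylation of Luciferin-PPXE, 25 uM (its KM). NADPH-driven reaction ran 60 min at RT after 10 min compound preincubation; data scaled to 57 uM ketoconazole as 100% inhibition.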
# [17] = target: Cytochrome P450 3A4 (Homo sapiens) (UniProt P08684); test: qHTS Assay for Activators of Cytochrome P450 3A4 (AID 885); further: nearly all actives have a fitted effect of over 65% in size
# How it was run: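 Activators are scored by enhanced luminescence from CYP3A4 conversion of luciferin-PPXE (25uM, equal to KM) to luciferin, after 60 min at RT with an NADPH-regenerating system.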
# [18] = target: Cytochrome P450 2D6 (Homo sapiens) (UniProt P10635); test: qHTS Assay for Inhibitors and Substrates of Cytochrome P450 2D6 (AID 891); further: potency means the concentration at half of the fitted maximal effect; nearly all actives have a fitted effect of over 60% in size
# How it was run: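 Luminescent read-out of luciferin formed by 5 nM human CYP2D6 demethylating 30 uM Luciferin-ME EGE (Km level) over 60 min at room temperature after NADPH regeneration addition. Data normalized to full inhibition by 1.43 uM quinidine.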
# [19] = target: Cytochrome P450 2C19 (Homo sapiens) (UniProt P33261); test: qHTS Assay for Inhibitors and Substrates of Cytochrome P450 2C19 (AID 899); further: potency means the concentration at half of the fitted maximal effect; nearly all actives have a fitted effect of over 60% in size
# How it was run: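 Human CYP2C19 (5nM) with Luciferin-H EGE at 10uM (its KM) in 50mM KPO4 was preincubated with compound for 10 min at 37C. NADPH regeneration started a 60 min 37C reaction. Luciferin was read by luminescence, normalized to 57uM ketoconazole.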
# [20] = target: Dual specificity protein kinase CLK4 (Homo sapiens) (UniProt Q9HAZ1); test: qHTS Assay for Inhibitors of CDC-like Kinase 4 (Kinase-Glo Assay) (AID 1770); further: potency means the concentration at half of the fitted maximal effect; nearly all actives have a fitted effect of over 65% in size
# How it was run: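 Inhibition was judged from remaining ATP, measured by Ultra-Glo luciferase bioluminescence after Clk4 (25 nM) had acted on RS peptide at 1 uM ATP for 4.5 hours, room temperature.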
# [21] = target: Dual specificity protein kinase CLK4 (Homo sapiens) (UniProt Q9HAZ1); test: qHTS Assay for Inhibitors of CDC-like Kinase 4 (ADP-FP Assay) (AID 1795); further: potency means the concentration at half of the fitted maximal effect; nearly all actives have a fitted effect of over 60% in size
# How it was run: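 Inhibition of ADP formation by 6.25 nM Clk4 is measured using 1 uM ATP and 100 uM RS repeat peptide over one hour. Produced ADP displaces a fluorescent tracer from antibody, lowering polarization.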
# [22] = target: Ubiquitin carboxyl-terminal hydrolase 1 (Homo sapiens) (UniProt O94782); test: Inhibitors of USP1/UAF1: Pilot qHTS (AID 504865);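 further: rhodamine fluorescence freed from ubiquitin-rhodamine substrate followed over time; top concentration of the series differs between compounds; nearly all actives have a fitted effect of over 35% in size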
# How it was run: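 Kinetic fluorescence assay: 1nM USP1/UAF1, 15 min compound preincubation, then 150nM Ub-Rho; 480/540 nm.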
# Sequence of Rap guanine nucleotide exchange factor 4 (Homo sapiens) (Q8WZA2 whole entry, looked up): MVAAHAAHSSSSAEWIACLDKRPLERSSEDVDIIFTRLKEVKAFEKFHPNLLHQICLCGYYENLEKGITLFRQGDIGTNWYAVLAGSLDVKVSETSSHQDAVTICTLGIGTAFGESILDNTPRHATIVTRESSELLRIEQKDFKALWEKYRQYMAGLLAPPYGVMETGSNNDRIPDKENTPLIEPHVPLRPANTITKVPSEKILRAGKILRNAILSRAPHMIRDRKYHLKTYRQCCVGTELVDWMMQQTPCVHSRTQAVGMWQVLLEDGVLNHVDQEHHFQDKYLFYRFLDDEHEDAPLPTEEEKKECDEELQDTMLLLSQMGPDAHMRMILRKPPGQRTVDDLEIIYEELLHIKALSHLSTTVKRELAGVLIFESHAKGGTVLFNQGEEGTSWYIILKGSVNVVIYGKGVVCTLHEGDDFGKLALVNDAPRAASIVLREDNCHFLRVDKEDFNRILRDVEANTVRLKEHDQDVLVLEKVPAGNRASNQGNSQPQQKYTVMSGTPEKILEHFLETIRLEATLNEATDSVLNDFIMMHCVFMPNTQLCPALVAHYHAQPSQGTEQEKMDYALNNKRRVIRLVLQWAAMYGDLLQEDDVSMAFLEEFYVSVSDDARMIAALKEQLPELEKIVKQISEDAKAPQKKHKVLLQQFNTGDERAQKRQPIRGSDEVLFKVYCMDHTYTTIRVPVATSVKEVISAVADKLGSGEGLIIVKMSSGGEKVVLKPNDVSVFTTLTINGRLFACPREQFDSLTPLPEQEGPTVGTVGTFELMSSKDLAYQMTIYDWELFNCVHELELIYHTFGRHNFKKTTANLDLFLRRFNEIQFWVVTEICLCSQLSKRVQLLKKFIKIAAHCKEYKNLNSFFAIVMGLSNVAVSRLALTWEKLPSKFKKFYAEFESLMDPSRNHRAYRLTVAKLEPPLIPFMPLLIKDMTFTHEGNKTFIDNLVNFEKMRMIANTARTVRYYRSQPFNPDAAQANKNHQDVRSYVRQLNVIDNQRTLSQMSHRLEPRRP
# Sequence of Rap guanine nucleotide exchange factor 3 (Homo sapiens) (O95398 whole entry, looked up): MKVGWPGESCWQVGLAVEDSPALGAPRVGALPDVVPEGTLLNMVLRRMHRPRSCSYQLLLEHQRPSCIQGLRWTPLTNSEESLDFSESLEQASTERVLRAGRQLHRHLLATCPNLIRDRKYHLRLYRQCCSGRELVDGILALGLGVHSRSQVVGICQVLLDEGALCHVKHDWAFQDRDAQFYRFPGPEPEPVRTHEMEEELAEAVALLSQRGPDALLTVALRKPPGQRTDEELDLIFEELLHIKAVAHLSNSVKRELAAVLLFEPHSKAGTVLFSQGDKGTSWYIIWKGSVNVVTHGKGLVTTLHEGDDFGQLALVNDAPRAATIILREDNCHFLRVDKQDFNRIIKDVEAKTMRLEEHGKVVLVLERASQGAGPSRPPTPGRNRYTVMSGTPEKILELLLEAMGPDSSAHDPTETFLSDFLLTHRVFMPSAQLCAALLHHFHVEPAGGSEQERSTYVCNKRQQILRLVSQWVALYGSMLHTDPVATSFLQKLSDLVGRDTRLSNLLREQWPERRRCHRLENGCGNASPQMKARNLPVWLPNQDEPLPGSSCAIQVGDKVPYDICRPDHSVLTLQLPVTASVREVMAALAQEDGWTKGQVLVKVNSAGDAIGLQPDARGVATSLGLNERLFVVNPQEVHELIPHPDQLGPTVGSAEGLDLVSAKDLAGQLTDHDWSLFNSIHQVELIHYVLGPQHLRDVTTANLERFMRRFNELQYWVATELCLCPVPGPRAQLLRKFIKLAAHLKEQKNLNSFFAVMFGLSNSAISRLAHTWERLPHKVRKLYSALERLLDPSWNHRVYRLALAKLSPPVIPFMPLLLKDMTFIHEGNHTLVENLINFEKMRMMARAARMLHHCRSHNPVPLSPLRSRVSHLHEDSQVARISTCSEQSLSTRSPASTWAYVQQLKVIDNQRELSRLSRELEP
# Sequence of Dual specificity protein kinase CLK4 (Homo sapiens) (Q9HAZ1 whole entry, looked up): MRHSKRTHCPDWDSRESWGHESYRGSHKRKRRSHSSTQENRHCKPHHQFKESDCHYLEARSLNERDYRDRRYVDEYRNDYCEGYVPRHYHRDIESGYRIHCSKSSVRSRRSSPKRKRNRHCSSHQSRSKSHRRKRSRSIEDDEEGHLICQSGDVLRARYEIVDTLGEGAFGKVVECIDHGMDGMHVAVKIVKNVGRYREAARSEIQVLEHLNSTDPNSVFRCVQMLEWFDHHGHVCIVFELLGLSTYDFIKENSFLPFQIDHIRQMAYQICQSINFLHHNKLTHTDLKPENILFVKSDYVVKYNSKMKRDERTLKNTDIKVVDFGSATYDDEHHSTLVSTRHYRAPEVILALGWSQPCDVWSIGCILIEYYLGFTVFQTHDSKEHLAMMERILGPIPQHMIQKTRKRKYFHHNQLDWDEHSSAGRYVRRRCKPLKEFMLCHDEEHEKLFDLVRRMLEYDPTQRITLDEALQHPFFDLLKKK
# Sequence of Cytochrome P450 3A4 (Homo sapiens) (P08684 whole entry, looked up): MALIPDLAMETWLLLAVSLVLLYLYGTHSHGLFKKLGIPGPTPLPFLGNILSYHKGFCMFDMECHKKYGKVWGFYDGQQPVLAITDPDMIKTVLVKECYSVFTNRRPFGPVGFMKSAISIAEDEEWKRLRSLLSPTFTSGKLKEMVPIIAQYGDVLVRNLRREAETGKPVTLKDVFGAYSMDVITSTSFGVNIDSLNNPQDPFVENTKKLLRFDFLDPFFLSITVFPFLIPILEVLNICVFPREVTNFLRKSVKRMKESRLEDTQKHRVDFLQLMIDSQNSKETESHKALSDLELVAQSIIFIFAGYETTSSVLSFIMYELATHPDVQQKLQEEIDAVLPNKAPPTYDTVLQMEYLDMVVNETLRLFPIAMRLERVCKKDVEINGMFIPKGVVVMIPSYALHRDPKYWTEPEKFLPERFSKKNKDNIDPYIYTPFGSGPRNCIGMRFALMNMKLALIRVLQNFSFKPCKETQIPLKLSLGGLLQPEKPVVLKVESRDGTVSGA
# Sequence of Glucocorticoid receptor (Homo sapiens) (P04150 whole entry, looked up, the tested form may be a part): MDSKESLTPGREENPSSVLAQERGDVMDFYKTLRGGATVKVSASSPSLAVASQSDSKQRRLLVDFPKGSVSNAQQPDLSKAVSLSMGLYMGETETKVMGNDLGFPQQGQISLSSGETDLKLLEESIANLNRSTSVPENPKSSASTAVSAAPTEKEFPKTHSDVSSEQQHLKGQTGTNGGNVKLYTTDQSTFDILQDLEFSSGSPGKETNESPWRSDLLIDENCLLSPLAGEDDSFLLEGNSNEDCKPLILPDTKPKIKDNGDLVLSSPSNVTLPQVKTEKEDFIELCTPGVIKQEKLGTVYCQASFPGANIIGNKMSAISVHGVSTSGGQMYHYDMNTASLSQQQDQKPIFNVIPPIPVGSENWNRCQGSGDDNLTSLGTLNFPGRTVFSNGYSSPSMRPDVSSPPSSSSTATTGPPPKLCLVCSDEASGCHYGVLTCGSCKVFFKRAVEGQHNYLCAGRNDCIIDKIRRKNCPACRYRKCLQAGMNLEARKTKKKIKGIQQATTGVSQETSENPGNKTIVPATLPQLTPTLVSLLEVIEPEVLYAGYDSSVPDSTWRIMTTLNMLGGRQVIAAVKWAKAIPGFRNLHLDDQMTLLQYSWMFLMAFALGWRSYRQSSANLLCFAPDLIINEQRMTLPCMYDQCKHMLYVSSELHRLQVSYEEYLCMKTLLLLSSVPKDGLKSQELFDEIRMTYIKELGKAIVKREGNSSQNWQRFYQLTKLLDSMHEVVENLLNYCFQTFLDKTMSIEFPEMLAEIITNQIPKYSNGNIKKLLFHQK
# Sequence of Cytochrome P450 2D6 (Homo sapiens) (P10635 whole entry, looked up): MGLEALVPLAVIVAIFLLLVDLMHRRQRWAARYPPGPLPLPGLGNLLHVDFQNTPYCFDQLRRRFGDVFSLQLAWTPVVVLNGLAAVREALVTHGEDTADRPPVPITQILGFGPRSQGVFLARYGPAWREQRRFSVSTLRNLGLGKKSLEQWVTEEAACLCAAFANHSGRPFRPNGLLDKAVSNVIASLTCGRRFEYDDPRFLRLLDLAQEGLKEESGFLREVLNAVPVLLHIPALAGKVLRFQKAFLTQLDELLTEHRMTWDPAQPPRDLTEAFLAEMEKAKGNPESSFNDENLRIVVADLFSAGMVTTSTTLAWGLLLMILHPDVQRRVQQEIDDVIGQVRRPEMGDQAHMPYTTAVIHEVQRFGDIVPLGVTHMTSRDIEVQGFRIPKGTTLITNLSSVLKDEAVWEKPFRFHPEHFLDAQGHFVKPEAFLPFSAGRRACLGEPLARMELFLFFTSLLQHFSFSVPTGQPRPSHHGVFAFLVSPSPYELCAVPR
# Sequence of Tumor susceptibility gene 101 protein (Homo sapiens) (Q99816 whole entry, looked up, the tested form may be a part): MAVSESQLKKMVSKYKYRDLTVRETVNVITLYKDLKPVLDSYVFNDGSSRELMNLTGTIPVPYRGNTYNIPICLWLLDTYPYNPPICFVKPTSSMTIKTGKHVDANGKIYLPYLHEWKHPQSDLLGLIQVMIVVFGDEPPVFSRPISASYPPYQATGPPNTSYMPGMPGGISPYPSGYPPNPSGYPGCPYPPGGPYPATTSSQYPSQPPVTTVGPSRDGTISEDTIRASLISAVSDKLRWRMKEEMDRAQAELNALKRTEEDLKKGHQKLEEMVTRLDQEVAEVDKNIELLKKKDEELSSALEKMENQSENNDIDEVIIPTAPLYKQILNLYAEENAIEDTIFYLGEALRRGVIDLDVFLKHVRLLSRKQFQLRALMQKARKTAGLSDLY
smiles,measurement,setting,value
COC(=O)c1cccc(F)c1C(=O)c1cccc2ccccc12,Potency,[1],inactive
same,Potency,[2],inactive
same,Potency,[3],inactive
CCn1cc(C=C2C(=O)c3ccccc3C2=O)c2ccccc21,Potency,[4],14.6 µM (active)
same,Potency,[1],inactive
same,Potency,[2],inactive
same,Potency,[5],inactive
same,Potency,[3],inactive
same,Potency,[6],inactive
COC(=O)c1ccc2nc(-c3ccc(Cl)cc3)c(Cc3cccc(F)c3)n2c1,Potency,[1],inactive
same,Potency,[2],inactive
same,Potency,[3],inactive
CN(Cc1ccccc1)c1nc(-c2ccc(F)cc2)cc(C(F)(F)F)n1,Potency,[7],28.2 µM (active)
same,Potency,[1],inactive
same,Potency,[2],inactive
same,Potency,[5],0.0849 µM (active)
same,Potency,[3],inactive
same,Potency,[6],inactive
COCCN(CCOC)Cc1cc(=O)oc2cc(OC)c(Cl)cc12,Potency,[1],inactive
same,Potency,[2],inactive
same,"activity change, negative = inhibition",[3],-10.8% [at 30.8 µM]
COc1c(Cl)cc(Cl)cc1CNc1ccc(S(N)(=O)=O)cc1,Potency,[1],inactive
same,Potency,[2],inactive
same,Potency,[3],inactive
COc1ccccc1NC(=O)Cc1ccc(-c2ccccc2)cc1,Potency,[1],inactive
same,Potency,[2],inactive
same,Potency,[5],inactive
same,Potency,[6],inactive
COc1ccc(Nc2cccc3ccccc23)cc1,Potency,[1],inactive
same,Potency,[2],inactive
same,Potency,[3],inactive
COc1ccc(NC(=O)CSc2ccccc2)cc1S(=O)(=O)N1CCCCC1,Potency,[1],inactive
same,Potency,[2],inactive
same,Potency,[3],inactive
O=S(=O)(c1ccc(Br)c2ccccc12)N1CCCC1,Potency,[1],inactive
same,Potency,[2],inactive
same,Potency,[5],inactive
same,Potency,[3],inactive
same,Potency,[6],inactive
COc1ccc2[nH]cc(CCNc3ncncc3-c3ccccc3Cl)c2c1,Potency,[8],> 11.4 µM
same,"activity change, negative = inhibition",[9],-12.3%
same,"activity change, negative = inhibition",[10],-11.6%
same,outcome,[11],inactive
same,Potency,[12],> 46 µM
same,Potency,[13],> 46 µM
same,Potency,[14],inactive
same,Potency,[15],inactive
same,Potency,[16],0.398 µM (active)
same,outcome,[17],inactive
same,Potency,[18],0.631 µM (active)
same,Potency,[19],0.0631 µM (active)
same,Potency,[20],12.6 µM (active)
same,Potency,[21],12.6 µM (active)
same,Potency,[22],inactive
same,Potency,[1],inactive
same,Potency,[2],inactive
same,Potency,[5],inactive
COC(=O)c1ccc2nc(-c3ccc(F)cc3)c(Cc3ccsc3)n2c1,Potency,[1],inactive
same,Potency,[2],inactive
same,"activity change, negative = inhibition",[3],-9.08% [at 30.8 µM]
CCCCc1c(C)nc2ccccc2c1SCCC#N,Potency,[1],inactive
same,Potency,[2],inactive
same,"activity change, negative = inhibition",[3],-10% [at 30.8 µM]
CCCCn1nnnc1C(c1cc2ccccc2o1)N1CCN(c2cc(C)nc3ccccc23)CC1 (stereo unspecified),Potency,[1],inactive
same,Potency,[2],inactive
same,Potency,[3],inactive
